Inconclusive results are not listed. The source made the active and inactive calls. Rule for the calls, unless noted: active = hit-call score of the fitted dose curve at least 0.9, where 1 is the maximum; inconclusive = response in the unintended direction; inactive = score below 0.9.
Tests used:
[1] = molecular target: human RAR-related Orphan Receptor beta (RORb), RORB (gene 6096) (UniProt Q92753); assay: ATG_RORb_TRANS: Attagene TRANS-FACTORIAL HepG2 Assay for human RAR-related Orphan Receptor beta (RORb) (AID 2283010)
Method in brief: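 Readout is reporter-gene mRNA induction, detected as fluorescence after RT-PCR and capillary electrophoresis, fitted for gain of signal against DMSO controls. Transiently transfected HepG2 liver cells carrying GAL4-UAS reporter constructs were treated for 24 hours.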

[2] = molecular target: human Retinoid X Receptor beta (RXRb), RXRB (gene 6257) (UniProt P28702); assay: ATG_RXRb_TRANS: Attagene TRANS-FACTORIAL HepG2 Assay for human Retinoid X Receptor beta (RXRb) (AID 2283013)
Method in brief: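 Transfect HepG2 with GAL4-UAS multi-reporter constructs (chimeric NR-Gal4, TRANS format); dose compound 24 h; isolate RNA, RT-PCR, FAM primer extension, HpaI digest; quantify by capillary electrophoresis; positive direction vs DMSO.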

[3] = molecular target: Retinoic acid receptor RXR-alpha (Homo sapiens) (UniProt P19793); assay: ATG_RXRa_TRANS: Attagene TRANS-FACTORIAL HepG2 Assay for human Retinoid X Receptor alpha (RXRa) (AID 2283012)
Method in brief: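 Transient transfection of human HepG2 with multiple GAL4-UAS reporter constructs; 24 h compound exposure; total RNA isolated, reverse-transcribed, PCR-amplified, 6-FAM labelled, HpaI-cut, resolved by capillary electrophoresis. Positive-direction fit versus DMSO.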

[4] = molecular target: human Thyroid Receptor alpha (THRa1), THRA (gene 7067) (UniProt P10827); assay: ATG_THRa1_TRANS: Attagene TRANS-FACTORIAL HepG2 Assay for human Thyroid Receptor alpha (THRa1) (AID 2283014)
Method in brief: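 Reporter transcript induction, read by capillary electrophoresis of 6-FAM-labelled RT-PCR products, reflects activity of a transfected THRa1-Gal4 fusion in HepG2 liver cells. Cells were dosed for 24 h; activity was fitted in the positive direction against DMSO.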

[5] = read-out: E-selectin (Homo sapiens) (UniProt P16581); assay: BSK_3C_Eselectin: BioMAP Diversity Plus: 3C Assay for Eselectin Biomarker Activity (AID 2283015; active = hit-call score of the fitted dose curve at least 0.9, where 1 is the maximum; inactive = score below 0.9); conditions: primary human endothelial cells (HUVEC); actives raise or lower the signal
Method in brief: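 ELISA read-out of E-selectin on endothelial monolayers after 24 h chemical treatment. Human umbilical vein primary cells served as the system, with DMSO defining baseline activity for bidirectional fitting.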

[6] = read-out: Interleukin-1 alpha (IL1a), IL1A (gene 3552); assay: BSK_BE3C_IL1a: BioMAP Diversity Plus: BE3C Assay for Interleukin-1 alpha (IL1a) Biomarker Activity (AID 2283016; active = hit-call score of the fitted dose curve at least 0.9, where 1 is the maximum; inactive = score below 0.9); conditions: primary human bronchial epithelial cells; actives raise or lower the signal
Method in brief: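 BE3C primary human bronchial epithelium; cpd 24 h; IL-1a by ELISA; bidirectional fit vs DMSO; parallel SRB (0.1% SRB, 10% TCA fix, 560 nm) for cytotoxicity.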

[7] = read-out: Monocyte Chemoattractant Protein-1 (MCP1), CCL2 (gene 6347); assay: BSK_4H_MCP1: BioMAP Diversity Plus: 4H Assay for Monocyte Chemoattractant Protein-1 (MCP1) Biomarker Activity (AID 2283018; active = hit-call score of the fitted dose curve at least 0.9, where 1 is the maximum; inactive = score below 0.9); conditions: primary human endothelial cells (HUVEC); actives raise or lower the signal
Method in brief: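 ELISA read-out of MCP-1 from human vascular endothelial primary cells taken at 24 hours after compound exposure. Activity was fitted in both directions relative to DMSO, which served as negative control.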

[8] = read-out: Human Leukocyte Antigen - DR isotype (HLADR), HLA-DRA (gene 3122); assay: BSK_3C_HLADR: BioMAP Diversity Plus: 3C Assay for Human Leukocyte Antigen - DR isotype (HLADR) Biomarker Activity (AID 2283019; active = hit-call score of the fitted dose curve at least 0.9, where 1 is the maximum; inactive = score below 0.9); conditions: primary human endothelial cells (HUVEC); actives raise or lower the signal
Method in brief: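 ELISA readout of surface HLA-DR on human umbilical vein endothelium, taken 24 h after chemical treatment. Gain- and loss-of-signal were both fitted relative to DMSO.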

[9] = molecular target: human RAR-related Orphan Receptor gamma (RORg), RORC (gene 6097) (UniProt P51449); assay: ATG_RORg_TRANS: Attagene TRANS-FACTORIAL HepG2 Assay for human RAR-related Orphan Receptor gamma (RORg) (AID 2283011)
Method in brief: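 First, HepG2 liver cells were transfected with GAL4-UAS-driven reporter constructs and the RORg-Gal4 fusion. Next, they were treated with chemical for 24 h. Finally, reporter mRNA was quantified by RT-PCR and capillary electrophoresis, with upward activity fitted against DMSO.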

[10] = read-out: Monocyte Chemoattractant Protein-1 (MCP1), CCL2 (gene 6347); assay: BSK_3C_MCP1: BioMAP Diversity Plus: 3C Assay for Monocyte Chemoattractant Protein-1 (MCP1) Biomarker Activity (AID 2283017; active = hit-call score of the fitted dose curve at least 0.9, where 1 is the maximum; inactive = score below 0.9); conditions: primary human endothelial cells (HUVEC); actives raise or lower the signal
Method in brief: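 ELISA read-out of MCP-1 from human umbilical vein endothelial cell cultures harvested 24 h post-dosing. Gain or loss of signal was fitted relative to DMSO.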

Measured: AC50

Sequence of human RAR-related Orphan Receptor gamma (RORg), RORC (gene 6097) (P51449 whole entry, looked up, the tested form may be a part): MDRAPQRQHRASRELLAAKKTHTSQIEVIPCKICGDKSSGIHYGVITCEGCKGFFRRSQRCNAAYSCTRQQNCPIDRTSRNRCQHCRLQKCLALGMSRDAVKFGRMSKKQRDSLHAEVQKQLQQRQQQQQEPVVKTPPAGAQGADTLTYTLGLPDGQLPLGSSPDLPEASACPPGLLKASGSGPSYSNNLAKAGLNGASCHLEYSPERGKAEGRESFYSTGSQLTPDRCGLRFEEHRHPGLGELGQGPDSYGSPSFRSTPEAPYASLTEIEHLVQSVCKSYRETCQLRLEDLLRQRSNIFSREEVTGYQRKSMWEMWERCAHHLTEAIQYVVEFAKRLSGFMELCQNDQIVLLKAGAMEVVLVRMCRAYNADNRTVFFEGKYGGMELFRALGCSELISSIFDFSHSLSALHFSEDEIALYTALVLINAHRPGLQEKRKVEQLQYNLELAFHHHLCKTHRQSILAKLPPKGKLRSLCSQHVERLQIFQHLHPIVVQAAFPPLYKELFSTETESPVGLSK
Sequence of human Retinoid X Receptor beta (RXRb), RXRB (gene 6257) (P28702 whole entry, looked up, the tested form may be a part): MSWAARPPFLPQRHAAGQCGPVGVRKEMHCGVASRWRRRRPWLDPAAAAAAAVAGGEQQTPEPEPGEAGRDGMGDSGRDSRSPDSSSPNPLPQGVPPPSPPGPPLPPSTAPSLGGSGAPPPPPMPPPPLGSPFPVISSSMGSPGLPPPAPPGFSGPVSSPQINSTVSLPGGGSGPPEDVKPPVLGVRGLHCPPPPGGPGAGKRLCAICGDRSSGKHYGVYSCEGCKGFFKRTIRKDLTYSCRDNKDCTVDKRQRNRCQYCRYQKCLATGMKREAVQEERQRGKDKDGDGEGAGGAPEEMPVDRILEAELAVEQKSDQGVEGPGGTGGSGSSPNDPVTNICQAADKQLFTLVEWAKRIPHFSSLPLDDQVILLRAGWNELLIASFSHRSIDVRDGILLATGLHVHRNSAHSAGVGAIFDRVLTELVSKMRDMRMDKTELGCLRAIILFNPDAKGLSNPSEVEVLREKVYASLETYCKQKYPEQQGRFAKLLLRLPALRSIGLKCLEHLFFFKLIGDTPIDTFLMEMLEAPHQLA
Sequence of human Thyroid Receptor alpha (THRa1), THRA (gene 7067) (P10827 whole entry, looked up, the tested form may be a part): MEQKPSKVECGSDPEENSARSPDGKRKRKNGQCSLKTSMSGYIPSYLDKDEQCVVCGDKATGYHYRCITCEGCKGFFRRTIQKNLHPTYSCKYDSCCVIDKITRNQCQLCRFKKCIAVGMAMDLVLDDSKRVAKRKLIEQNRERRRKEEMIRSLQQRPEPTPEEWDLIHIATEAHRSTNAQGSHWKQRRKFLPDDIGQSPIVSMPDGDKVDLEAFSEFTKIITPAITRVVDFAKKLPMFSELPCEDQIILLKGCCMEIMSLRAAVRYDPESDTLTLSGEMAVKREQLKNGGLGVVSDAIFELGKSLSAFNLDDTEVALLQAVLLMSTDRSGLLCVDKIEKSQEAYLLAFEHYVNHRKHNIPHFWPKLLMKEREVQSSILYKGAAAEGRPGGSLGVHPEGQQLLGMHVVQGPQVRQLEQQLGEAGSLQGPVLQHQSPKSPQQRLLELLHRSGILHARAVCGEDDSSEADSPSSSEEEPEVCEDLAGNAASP
Sequence of E-selectin (Homo sapiens) (P16581 whole entry, looked up): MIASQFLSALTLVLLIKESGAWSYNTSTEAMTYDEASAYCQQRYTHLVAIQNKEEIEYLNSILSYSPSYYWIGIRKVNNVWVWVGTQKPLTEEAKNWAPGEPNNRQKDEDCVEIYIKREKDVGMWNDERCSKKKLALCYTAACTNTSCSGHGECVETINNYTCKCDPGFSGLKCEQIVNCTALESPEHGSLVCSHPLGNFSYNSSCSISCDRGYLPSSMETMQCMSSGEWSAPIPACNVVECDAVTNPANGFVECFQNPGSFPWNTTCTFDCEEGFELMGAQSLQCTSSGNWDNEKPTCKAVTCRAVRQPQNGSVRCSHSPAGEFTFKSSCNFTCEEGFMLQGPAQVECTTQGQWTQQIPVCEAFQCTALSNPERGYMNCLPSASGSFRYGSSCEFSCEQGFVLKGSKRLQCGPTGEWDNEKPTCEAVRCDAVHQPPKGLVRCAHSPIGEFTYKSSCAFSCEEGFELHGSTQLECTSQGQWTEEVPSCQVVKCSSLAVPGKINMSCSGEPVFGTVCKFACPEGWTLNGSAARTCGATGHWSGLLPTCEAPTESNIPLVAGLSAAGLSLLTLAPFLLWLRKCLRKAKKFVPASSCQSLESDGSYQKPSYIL
Sequence of Retinoic acid receptor RXR-alpha (Homo sapiens) (P19793 whole entry, looked up, the tested form may be a part): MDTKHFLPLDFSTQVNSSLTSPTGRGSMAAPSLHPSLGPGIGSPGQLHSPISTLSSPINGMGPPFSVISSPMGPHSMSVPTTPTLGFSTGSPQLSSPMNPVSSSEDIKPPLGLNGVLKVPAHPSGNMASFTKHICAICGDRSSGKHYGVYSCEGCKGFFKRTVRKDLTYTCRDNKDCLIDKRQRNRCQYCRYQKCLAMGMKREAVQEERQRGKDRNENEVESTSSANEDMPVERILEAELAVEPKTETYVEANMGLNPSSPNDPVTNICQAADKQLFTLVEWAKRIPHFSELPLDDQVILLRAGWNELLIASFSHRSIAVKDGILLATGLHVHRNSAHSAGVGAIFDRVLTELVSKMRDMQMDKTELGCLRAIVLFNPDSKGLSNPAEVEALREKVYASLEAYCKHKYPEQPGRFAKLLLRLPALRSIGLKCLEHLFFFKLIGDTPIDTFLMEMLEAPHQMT
Sequence of human RAR-related Orphan Receptor beta (RORb), RORB (gene 6096) (Q92753 whole entry, looked up, the tested form may be a part): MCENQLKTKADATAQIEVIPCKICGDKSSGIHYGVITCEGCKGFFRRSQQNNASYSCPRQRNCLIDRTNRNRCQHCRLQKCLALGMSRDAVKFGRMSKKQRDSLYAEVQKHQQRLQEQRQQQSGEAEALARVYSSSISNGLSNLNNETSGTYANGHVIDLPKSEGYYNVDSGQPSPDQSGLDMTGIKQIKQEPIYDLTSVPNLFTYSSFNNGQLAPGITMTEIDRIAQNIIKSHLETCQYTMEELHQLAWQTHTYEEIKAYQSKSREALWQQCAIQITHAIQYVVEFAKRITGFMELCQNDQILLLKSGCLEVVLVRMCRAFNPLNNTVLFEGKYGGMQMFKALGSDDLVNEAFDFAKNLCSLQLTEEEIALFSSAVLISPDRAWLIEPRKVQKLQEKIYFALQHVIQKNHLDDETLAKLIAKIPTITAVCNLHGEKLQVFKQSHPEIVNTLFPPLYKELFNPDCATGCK

CC1=CCC2CC1C2(C)C (centres undefined)
inactive: [1] | [2]

Nc1ccc(Cl)c(N)c1
inactive: [1] | [3] | [2] | [4]

CCCCCCC=O
inactive: [1] | [3] | [4] | [5] | [6] | [7] | [8]

CCOC(=O)CC(=O)c1ccccc1
inactive: [9]

C=C(C)C1CC=C(C)C(OC(C)=O)C1 (centres undefined)
inactive: [1] | [2]

c1ccc2c(c1)[nH]c1ccccc12
inactive: [1] | [3] | [2] | [4] | [5] | [6] | [8]

CCC1(C)C(=O)N(Cl)C(=O)N1Cl (centres undefined)
inactive: [1] | [2] | [5] | [6] | [8]

COc1cc(C)ccc1O
inactive: [1] | [3] | [2] | [4]

CO[Si](CCCS)(OC)OC
inactive: [1] | [3] | [2] | [4]

CCc1cccc(C)c1N(C(=O)CS(=O)(=O)O)C(C)COC (centres undefined)
inactive: [1] | [2] | [4] | [5] | [6] | [8]

O=C(Cl)c1ccc(C(=O)Cl)cc1
inactive: [1] | [4]

CC(C)(CO)COC(=O)C(C)(C)CO
inactive: [1] | [4]

COC(=O)c1ccc(C(=O)OC)c(C(=O)OC)c1
inactive: [1] | [2]

C=C(C)C(=O)OCC(O)COc1ccc(C(C)(C)c2ccc(OCC(O)COC(=O)C(=C)C)cc2)cc1 (centres undefined)
active: [4] 23.8 µM
inactive: [1] | [3]

C=CCNCC=C
inactive: [1] | [3] | [4]

c1ccc2cnccc2c1
inactive: [1] | [3] | [4]

O=c1c(O)c(-c2ccc(O)cc2O)oc2cc(O)cc(O)c12
inactive: [9] | [3] | [2] | [4]

Nc1cccc(N)n1
inactive: [9] | [3] | [2] | [5] | [6] | [8]

CC/C=C\C/C=C\C/C=C\CCCCCCCC(=O)OC
active: [2] 125 µM | [5] 19.2 µM | [6] 16.2 µM | [10] 31.7 µM | [8] 10.7 µM
inactive: [9] | [3]

CCC(C)C(=O)OCCc1ccccc1 (centres undefined)
inactive: [9] | [3] | [2] | [4]

CC(C)=NNC(N)=S
inactive: [9] | [3] | [2] | [4]

COCC(=O)O
inactive: [9] | [3] | [4]

Cc1cc(=O)[nH]c(=O)[nH]1
inactive: [9] | [3] | [4]

CC(=O)OC(C)c1ccccc1 (centres undefined)
inactive: [9] | [3] | [4]

O=S(=O)(O)c1ccc(N=Nc2c(O)ccc3ccccc23)cc1
inactive: [9] | [3] | [2]

O=C(O)CC(C(=O)O)S(=O)(=O)O (centres undefined)
inactive: [9] | [3]

CC(=O)CCC1=C(C)CCCC1(C)C
inactive: [9] | [3] | [4]
active: [2] 19.6 µM

Cc1cc(C)c(C=O)c(C)c1
inactive: [9] | [3] | [2] | [4]

From PubChem BioAssay (EPA / NIEHS)
